Compound activity deposited in PubChem BioAssay by University of Kansas High Throughput Screening Laboratory.
Sampled rows, rich in hits. Any-hit rate of the full collection: about 3.6%.
Pf apPOL block: Pf-apPOL DNA polymerase inhibition. Recombinant Pf-apPOL, molecular beacon fluorescence, 1.5 h. inhibition, % at 10 µM. 0.25% of 210,000 active
mHTT CaM bind: disrupts binding of mutant huntingtin to calmodulin. P42858. AlphaScreen His-mHTT/GST-CaM binding, luminescence. inhibition, % at 15 µM. 3.6% of 190,000 active. AID 1671202;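 note: 0% = both proteins with DMSO and 100% = one protein alone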
Target sequence (P42858 whole entry, looked up, stated change not applied): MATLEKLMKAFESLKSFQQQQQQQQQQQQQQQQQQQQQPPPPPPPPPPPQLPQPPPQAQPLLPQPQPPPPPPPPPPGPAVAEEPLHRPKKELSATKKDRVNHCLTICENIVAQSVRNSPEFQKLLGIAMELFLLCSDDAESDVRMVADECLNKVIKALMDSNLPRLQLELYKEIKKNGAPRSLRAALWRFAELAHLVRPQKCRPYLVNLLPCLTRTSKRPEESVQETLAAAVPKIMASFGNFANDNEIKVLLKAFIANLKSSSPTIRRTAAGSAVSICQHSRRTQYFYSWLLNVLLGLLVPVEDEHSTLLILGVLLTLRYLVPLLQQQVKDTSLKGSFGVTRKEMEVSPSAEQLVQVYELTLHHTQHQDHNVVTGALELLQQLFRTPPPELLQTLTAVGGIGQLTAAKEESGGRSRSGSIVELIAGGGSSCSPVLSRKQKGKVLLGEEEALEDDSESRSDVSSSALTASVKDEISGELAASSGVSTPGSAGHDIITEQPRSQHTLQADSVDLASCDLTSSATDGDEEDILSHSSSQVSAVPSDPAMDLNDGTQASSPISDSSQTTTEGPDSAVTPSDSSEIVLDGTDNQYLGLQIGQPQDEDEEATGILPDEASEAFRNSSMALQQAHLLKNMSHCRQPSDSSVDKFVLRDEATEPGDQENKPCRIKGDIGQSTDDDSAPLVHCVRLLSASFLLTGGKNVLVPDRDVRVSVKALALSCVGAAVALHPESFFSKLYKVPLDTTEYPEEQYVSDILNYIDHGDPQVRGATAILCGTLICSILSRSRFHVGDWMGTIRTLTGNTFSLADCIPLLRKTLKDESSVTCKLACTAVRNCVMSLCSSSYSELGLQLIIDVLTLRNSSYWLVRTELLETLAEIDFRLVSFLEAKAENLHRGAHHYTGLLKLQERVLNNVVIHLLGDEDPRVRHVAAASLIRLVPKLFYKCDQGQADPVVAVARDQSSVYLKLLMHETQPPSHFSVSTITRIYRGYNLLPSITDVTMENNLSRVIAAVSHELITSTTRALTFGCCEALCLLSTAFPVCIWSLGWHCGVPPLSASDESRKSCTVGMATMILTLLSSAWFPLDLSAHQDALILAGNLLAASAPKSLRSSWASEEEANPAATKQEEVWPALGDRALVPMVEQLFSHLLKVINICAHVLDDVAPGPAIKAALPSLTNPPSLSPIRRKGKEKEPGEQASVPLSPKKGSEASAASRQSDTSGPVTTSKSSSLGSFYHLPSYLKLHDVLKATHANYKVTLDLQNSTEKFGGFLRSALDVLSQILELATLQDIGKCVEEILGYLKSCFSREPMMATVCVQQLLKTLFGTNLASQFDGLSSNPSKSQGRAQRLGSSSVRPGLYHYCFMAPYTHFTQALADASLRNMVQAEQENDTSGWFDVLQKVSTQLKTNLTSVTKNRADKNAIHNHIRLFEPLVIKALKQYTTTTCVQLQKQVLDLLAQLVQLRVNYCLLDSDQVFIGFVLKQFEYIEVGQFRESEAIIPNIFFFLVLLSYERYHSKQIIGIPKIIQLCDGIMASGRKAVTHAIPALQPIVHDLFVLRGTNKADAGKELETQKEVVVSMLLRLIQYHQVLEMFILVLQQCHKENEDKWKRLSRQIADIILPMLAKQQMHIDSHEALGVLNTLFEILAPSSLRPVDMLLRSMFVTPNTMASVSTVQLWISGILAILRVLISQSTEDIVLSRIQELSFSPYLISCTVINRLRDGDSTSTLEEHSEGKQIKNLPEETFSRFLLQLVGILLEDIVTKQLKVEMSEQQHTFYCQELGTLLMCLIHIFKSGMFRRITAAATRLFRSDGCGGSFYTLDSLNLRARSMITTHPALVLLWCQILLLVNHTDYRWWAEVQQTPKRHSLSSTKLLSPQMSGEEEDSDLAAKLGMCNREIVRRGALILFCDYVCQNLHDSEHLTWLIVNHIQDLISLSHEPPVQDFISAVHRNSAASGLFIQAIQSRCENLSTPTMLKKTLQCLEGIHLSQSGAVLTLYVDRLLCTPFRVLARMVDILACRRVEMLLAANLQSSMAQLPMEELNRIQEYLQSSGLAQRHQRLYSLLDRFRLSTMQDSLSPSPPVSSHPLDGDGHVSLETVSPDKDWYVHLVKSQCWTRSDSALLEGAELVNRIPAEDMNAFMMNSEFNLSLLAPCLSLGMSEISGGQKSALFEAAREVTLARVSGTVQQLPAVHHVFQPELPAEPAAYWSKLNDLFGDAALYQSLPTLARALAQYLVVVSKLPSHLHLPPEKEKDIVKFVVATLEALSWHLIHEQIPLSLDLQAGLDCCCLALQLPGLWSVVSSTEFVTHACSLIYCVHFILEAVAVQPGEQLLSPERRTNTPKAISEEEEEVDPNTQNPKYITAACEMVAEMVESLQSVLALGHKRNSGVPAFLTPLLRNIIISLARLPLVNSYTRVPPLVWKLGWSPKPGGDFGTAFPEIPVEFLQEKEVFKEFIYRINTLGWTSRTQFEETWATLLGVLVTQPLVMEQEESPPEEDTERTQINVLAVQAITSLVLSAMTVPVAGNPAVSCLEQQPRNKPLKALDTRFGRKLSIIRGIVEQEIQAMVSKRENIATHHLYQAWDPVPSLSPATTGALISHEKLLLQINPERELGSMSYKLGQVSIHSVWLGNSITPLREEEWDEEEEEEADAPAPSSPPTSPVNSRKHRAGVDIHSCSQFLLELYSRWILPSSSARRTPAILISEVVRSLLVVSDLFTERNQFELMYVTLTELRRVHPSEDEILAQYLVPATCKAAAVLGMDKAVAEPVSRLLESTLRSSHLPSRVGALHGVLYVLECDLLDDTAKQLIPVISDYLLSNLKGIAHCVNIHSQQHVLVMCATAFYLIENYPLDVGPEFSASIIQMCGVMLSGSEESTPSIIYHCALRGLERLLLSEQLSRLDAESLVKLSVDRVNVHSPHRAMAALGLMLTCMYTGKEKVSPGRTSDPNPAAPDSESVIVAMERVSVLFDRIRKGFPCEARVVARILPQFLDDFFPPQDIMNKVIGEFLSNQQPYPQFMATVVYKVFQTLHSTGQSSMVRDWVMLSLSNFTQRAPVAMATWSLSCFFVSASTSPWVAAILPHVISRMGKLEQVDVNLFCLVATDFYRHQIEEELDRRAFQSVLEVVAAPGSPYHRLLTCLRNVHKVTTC
* = called active by the depositor; i = inactive; . = no result shown. Cut-off read from the data, not from the text of the source: active = inhibition above about 50%; inactive = the rest.

SMILES	Pf apPOL block	mHTT CaM bind
Cc1nc(-c2cccc(NC(=O)C(c3ccccc3)n3cccc3)c2)cs1 (stereo not drawn)	5.7	67.0*
COc1ccc(CNC(=O)Cn2nc3c(c2NC(=O)Cc2cccs2)CSC3)cc1	42.0	66.3*
CC(C)(C)C(O)CCNC(=O)CC1CCCC1 (stereo not drawn)	-5.8	-10.8
CN(C1CC1)S(=O)(=O)c1ccc(C(=O)Nc2nc(C(C)(C)C)cs2)cc1	-2.5	-0.5
Cc1ccc(C)c(S(=O)(=O)N=C2C=CC(=O)C=C2)c1	-3.8	51.0*
Cc1cccc(-c2noc(C3CCN(CC(=O)Nc4ccccc4C(F)(F)F)CC3)n2)c1	0.0	-7.4
CCCSc1nc2c(cnn2-c2ccc(C)c(C)c2)c(=O)[nH]1	-5.3	-8.0
CC(O)(CNC(=O)CC1CCCC1)c1ccco1 (stereo not drawn)	1.6	-3.4
CCn1ccc2oc(C)c(C(=O)N3CCC(Cc4ccccc4)CC3)c2c1=O	0.7	93.3*
Cc1ccc(-c2nn(CC(=O)Nc3cc(C)ccc3C)c(=O)c3ccccc23)cc1	1.3	-5.2
CCC(C(=O)O)N1C(=O)C(=Cc2cc(OC)c(OC)c(OC)c2)SC1=S (stereo not drawn)	1.6	19.1
CC(=O)N1CCC2(CC1)N=C(c1ccccc1O)CC(c1ccc(Cl)cc1)N2 (stereo not drawn)	-7.2	28.1
Cc1ccc(-c2c3c(nc4sc(C(N)=O)c(N)c24)CCCC3)o1	-5.3	36.0
Cc1nc2c(C(=O)NCCc3ccccc3)c[nH]n2c(=O)c1Cl	-8.8	16.0
CC1(C)CC(=O)C2=C(C1)N=C1c3ccccc3C(=O)C1C2c1ccc(Cl)cc1 (stereo not drawn)	-3.4	68.0*
O=c1c2cn[nH]c2nc(SCc2ccc(F)cc2)n1-c1ccc(Cl)cc1	-2.4	28.0
COc1cccc(NC(=O)c2ccc(C)o2)c1	2.8	1.9
O=C(CN1C(=O)C(c2ccccc2)=NC12CCCCCC2)Nc1ccc(Cl)cc1	-7.3	99.6*
OCCNc1nc(Cl)nc(Nc2ccc(I)cc2)n1	-3.7	10.0
COc1ccc(C(Nc2cc(C)ccn2)c2ccc3cccnc3c2O)cc1OC (stereo not drawn)	2.8	100.0*
Cc1c(Cl)c([N+](=O)[O-])nn1CC(=O)Nc1cc(C(F)(F)F)cnc1Cl	-3.3	-1.0
Cc1ccc(OCCn2c(SCC(N)=O)nc3ccccc32)cc1	2.4	17.1
OC(COc1ccc(I)cc1)Cn1cnc2ccccc21 (stereo not drawn)	-4.0	86.5*
COCCNC(=O)C1CCN(c2ccc(Cl)c(Cl)c2)C1=O (stereo not drawn)	-2.0	-7.4
Oc1ccc(-c2[nH]ncc2-c2ccccc2)c(O)c1O	-3.1	95.6*
SMILES	Pf apPOL block	mHTT CaM bind
c1ccc2c3c([nH]c2c1)CCCC3	.	36.8
CCOC(=O)COc1ccc2c(-c3cc4cc(Cl)ccc4oc3=O)cc(=O)oc2c1	-3.4	-5.0
O=C(Nc1nccs1)c1ccc(NC(=O)c2ccccc2-c2ccccc2C(=O)O)cc1	-0.7	84.0*
COc1ccc(C(=O)Nc2cc(C)ccc2C)cc1I	-0.2	-4.2
COc1cc(C2CC(=O)Nc3n[nH]c(C)c32)ccc1OCc1cccc(C)c1 (stereo not drawn)	-2.7	20.4
CC1=CC(=O)C(C(C)C)=C/C1=N\OC(=O)c1ccc(C(C)(C)C)cc1	-5.4	i
Cc1cccc(NC(=O)COc2ccc(Cl)c(C)c2)n1	-0.3	7.0
Cc1ccc(-c2nc3n(n2)C(=O)CC(c2ccco2)S3)cc1 (stereo not drawn)	-2.5	5.0
Cc1ccc(Cn2cc(CCC(=O)NCc3ccccn3)c3ccccc32)cc1	-17.5	78.0*
Cc1sc2ccn(C)c(=O)c2c1C(=O)N1CCN(c2cccc(Cl)c2)CC1	-1.0	96.0*
CCc1ccc(C2N(c3cc(Cl)ccc3OC)C(=O)C3CCCN32)cc1 (stereo not drawn)	-3.0	32.6
N#CC(=Cc1ccc2c(c1)OCO2)C(N)=O	-6.7	.
COc1ccc(C(C)NC(=O)CC(C)c2ccccc2)cc1OC (stereo not drawn)	4.9	2.7
O=C(c1cccs1)N1CCN(Cc2noc3ccccc23)CC1	-5.9	-1.1
COc1ccc(Nc2nc(-c3cccc(NC(C)=O)c3)cs2)cc1	3.4	44.4
Cc1ccc2nc(NC(=O)c3ccccc3)sc2c1	0.7	-6.0
COC(=O)c1cnc2nc(C)ccc2c1Nc1ccc(Br)cc1C	-14.7	93.9*
O=[N+]([O-])c1ccc(Sc2nc3ccccc3o2)c([N+](=O)[O-])c1	2.3	12.0
O=c1/c(=C/c2ccccc2O)sc2n1CN(c1ccc(F)cc1)CN=2	-0.8	36.0
Cc1ccc(C)c(S(=O)(=O)NCCC2CCN(C(=O)c3ccc(F)cc3)CC2)c1	1.5	61.1*
Cc1ccc(CN2CCc3nc(N4CCC(C)CC4)ncc3C2)cc1	-1.7	48.9
Oc1ccc(-c2csc(Nc3ncccn3)n2)c(O)c1	-2.6	9.0
Cc1nc(N2CCOCC2)c2c(C)c(C(=O)Nc3ccc([N+](=O)[O-])cc3C)sc2n1	-4.9	52.0*
Cc1ccc(NC(=O)CCS(=O)(=O)c2ccc(Br)s2)cc1Cl	-3.7	0.0
COC(=O)c1cnc2nc(C)ccc2c1Nc1cc(Cl)ccc1C	0.0	65.3*
SMILES	Pf apPOL block	mHTT CaM bind
COc1ccc(NC(=O)c2c(Cl)cc(Cl)nc2Cl)cc1	-1.4	-8.0
Cc1ccc(C2CC(c3cc(Cl)ccc3O)=NC3(CCN(C)CC3)N2)cc1 (stereo not drawn)	5.8	100.1*
COc1ccccc1C(=O)N1CCN=C1N1CCN(c2cccc(Cl)c2)CC1	0.0	48.1
CCN(CC)C(=O)Cn1cc(/C=C2\C(=O)NC(=O)N(c3cccc(C)c3C)C2=O)c2ccccc21	-4.9	56.0*
CCCn1cc2c3c(cccc31)CN(C(=O)c1ccc(OC)cc1)CC2	-2.8	78.0*
CCc1c(C)c(C#N)c2nc3ccccc3n2c1NCCO	73.1*	-3.0
CC(C)CNC(=O)C1CCCN(c2ncc(-c3cccc(F)c3)cn2)C1 (stereo not drawn)	4.3	-8.9
CCn1cc(CN2CCC(C(=O)NCc3ccc(OC)cc3)CC2)c2cc(OC)ccc21	1.0	20.0
COc1ccc(-c2nc3cccnc3n2C2CCN(C(=O)c3ccc(C)s3)C2)cc1 (stereo not drawn)	-5.6	65.0*
CC(C)c1c(C2CCN(C(=O)c3ccc(Cl)cc3)CC2)noc1N	-0.9	-1.8
COc1cccc(C2CC(C(F)(F)F)n3ncc(C(=O)NCc4ccccc4)c3N2)c1 (stereo not drawn)	-3.6	-8.1
CC(=O)C(C=Nc1ccc(Br)cc1)=C(C)O	-8.6	.
Cc1noc(C)c1CC(=O)N1CCC2(C1)NCc1ccccc1NC2=NC(C)(C)C (stereo not drawn)	-5.7	31.5
COc1ccc(C)cc1NC(=O)N1CC=C(c2cn(C(C)C)c3ncccc23)CC1	-4.2	53.1*
COCCn1cc2c3c(cccc31)CN(C(=O)c1cc(F)ccc1F)CC2	-2.9	26.4
O=C1OC(c2ccccc2)=C/C1=C\c1c(Cl)cccc1Cl	-0.6	-59.0
Cc1ccccc1CC(=O)N1CCN(c2cc(-c3cccnc3)[nH]n2)CC1	-1.7	-5.7
COc1ccccc1CNC(=O)C1(C)Cc2ccccc2C(=O)N1CCC(C)C (stereo not drawn)	-3.1	-1.3
Cn1ccnc1SCc1cc(=O)c(OC(=O)CC2CCCCC2)co1	-3.9	14.0
COc1cccc(C2C=C(c3cccc(Br)c3)Nc3ncnn32)c1 (stereo not drawn)	-6.2	59.0*
COc1ccc(/C=C2\C(=O)Nc3ccc(Br)cc32)cc1OC	-2.7	90.0*
